A selection: hits, their analogues and other compounds. The true share with any hit is near 14%.
HCV inh = qHTS Assay for Inhibitors of Hepatitis C Virus (HCV). Huh7.5.1 HCVcc-Cre infection, luciferase reporter, 44 h. AID 651820, 2012. 3.4% of 340,000 active. Potency, µM (top dose mostly 41.8 µM), inactives show at the highest dose activity change, negative = inhibition, most hits filed as inhibitors; note: potency is the fitted concentration of half-maximal effect
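Infectious HCV cell culture screen: compound-treated cells (1,000/well, pre-plated 4 h) are infected with HCVcc-Cre at roughly 0.5 moi and grown 44 h. Infection is quantified by luciferase signal after 15 min substrate incubation at room temperature.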
Lassa entry inh = qHTS for Inhibitors of binding or entry into cells for Lassa Virus. Lassa virus pseudotype entry inhibition, cell reporter. Potency, µM (highest dose often 37.9 µM), inactives show at the top dose activity change, negative = inhibition, actives largely listed as inhibitors. 1.2% of 300,000 active. AID 540256, 2011; calls by dose curve; tested in HEK293 cells; note: potency is the fitted concentration of half-maximal effect; nearly all actives have a fitted effect of over 50% in size
HCMV antiviral = qHTS Assay for inhibitors of the human cytomegalovirus (HCMV) | HFF cells, HCMV-luciferase reporter, 72 h; stronger effect = lower value | activity change, negative = inhibition, % at 57.5 µM | 4.5% of 410,000 active; in the data active = activity change below about -60%; inconclusive = no clear call, values can overlap the other calls; inactive = above about -39%
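Steps: HFFs plated, 16 h 37C; compounds added; HCMV-luciferase added to MOI 1 PFU/cell; 72 h 37C; OneGlo reagent, 5 min room temperature; luminescence read, normalized to controls.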
Marburg entry inh = qHTS for inhibitors of binding or entry into cells for Marburg Virus | Potency, µM (titrated, usually from 37.8 µM), for inactives: at the top dose activity change, negative = inhibition, usual class: inhibitors | AID 540276, 2011 | 1.8% of 300,000 active | Marburg virus pseudotyped entry inhibition, cell reporter; calls by dose curve; tested in HEK293 cells; note: potency is the fitted concentration of half-maximal effect
Pf growth 48h = Primary qHTS for delayed death inhibitors of the malarial parasite plastid, 48 hour incubation | P. falciparum luciferase growth in erythrocytes, 48 h | Potency, µM (top dose mostly 28.7 µM), without a hit: at the top dose activity change, negative = inhibition, usual class: inhibitors | 5.9% of 310,000 active | AID 504832, 2011; note: potency is the fitted concentration of half-maximal effect
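Parasite viability was followed by luminescence of a genomically integrated firefly luciferase. Cultures held 0.1% parasitemia at 2% hematocrit (final), incubated under 5% CO2 at 37 C.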
Pf growth 96h = Primary qHTS for delayed death inhibitors of the malarial parasite plastid, 96 hour incubation | 6.9% of 320,000 active | Potency, µM (highest dose often 28.7 µM), for the others: at the top dose activity change, negative = inhibition, most hits filed as inhibitors | P. falciparum luciferase reporter growth, 96 h | AID 504834, 2011; note: potency is the fitted concentration of half-maximal effect
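Two parasite generations (96 h, 37 C, 5% CO2) of compound exposure in infected erythrocytes (0.05% parasitemia, 2% hematocrit). Luciferase-reporter P. falciparum; decreased luminescence indicates inhibited growth, aimed at apicoplast-acting delayed death.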
Numbers without * were called inactive; [ ] = dose if it differs, or a comment. Unless noted, calls come from the whole dose curve; as a rule, active = well fitted inhibition curve with a large enough effect; inconclusive = small, poorly fitted or top-dose-only effect, or another doubt; inactive = no such curve, though single readings can be large or run the other way. % is set by controls: 0 for no effect and ±100 for the full control effect.

CCC(=O)Nc1nnc2n1CCS2 was read as Lassa entry inh 1.3%[46.1 µM] and HCMV antiviral 0.4.
Screening Cc1cc(C)cc(-n2c(C)cc(/C=N/NC(=O)c3cccc([N+](=O)[O-])c3C)c2C)c1 returned HCV inh 3.98µM*, Lassa entry inh inconclusive, HCMV antiviral -20.4, Marburg entry inh inconclusive and Pf growth 96h 11.7µM*.
For c1cnc(OCCN2CC2)cn1 the results were HCV inh 25.2%, Lassa entry inh -4.7%, HCMV antiviral -20.9 and Marburg entry inh 11.9%.
Screening CN(CC(=O)N1CCOCC1)S(=O)(=O)c1cc(Cl)ccc1Cl returned HCV inh 2.5%, Lassa entry inh -26.4%[46.1 µM], HCMV antiviral -4.4, Marburg entry inh inconclusive, Pf growth 48h 8.7% and Pf growth 96h 103.3%.
For COc1ccc(-n2nnnc2C(c2ccccc2)N2CCC(n3c(=O)[nH]c4ccccc43)CC2)cc1 (stereo not drawn) the results were HCMV antiviral -17.6.
Screening CCCn1c(SCC(=O)N(C2CCCCC2)C2CCS(=O)(=O)C2)n[nH]c1=O (stereo not drawn) returned HCV inh 2.4%, HCMV antiviral 9.9, Pf growth 48h 39.7% and Pf growth 96h 47.4%.
For CCOC(=O)c1c(C)n(C)c2ccc(OCC(O)CNCCc3ccccc3)cc12 (stereo not drawn) the results were HCV inh 12.6µM*, HCMV antiviral -36.2, Pf growth 48h inconclusive and Pf growth 96h 4.65µM*.
`CCCCN(C)CCNC(=O)c1cn(C)c(=O)c2c1c1ccccc1n2C` gave HCV inh -13.3%, Lassa entry inh -9.5%[46.1 µM], HCMV antiviral 14.9, Marburg entry inh 11.2µM*, Pf growth 48h -24.1% and Pf growth 96h 32.0%.
For COC(=O)Cn1nnnc1-c1nc2cc(C)c(C)cc2[nH]c1=O the results were HCMV antiviral -5.9.
CN(C)c1ccc(O)c2c1CC1CC3C(N(C)C)C(=O)C(C(N)=O)=C(O)[C@@]3(O)C(=O)C1=C2O (stereo partly drawn) was read as HCV inh -11.2% and HCMV antiviral -22.3.
CCN(CC)C(=O)C1CCCN(c2ccc([N+](=O)[O-])cc2)C1 (stereo not drawn) was read as HCV inh -12.8%, Lassa entry inh -1.0%, HCMV antiviral -36.4, Marburg entry inh 0.4%, Pf growth 48h 3.4% and Pf growth 96h 1.65µM*.
`Cc1cc(C(=O)COc2ccccc2C#N)c(C)n1C1CC1` gave HCV inh -4.5%, Lassa entry inh 3.0%, HCMV antiviral -26.5, Marburg entry inh 6.2%[46.1 µM], Pf growth 48h inconclusive and Pf growth 96h inconclusive.
`O=C(NCc1ccc(Cl)cc1)C1(c2cccs2)CCOCC1` gave Lassa entry inh -3.2%[46.1 µM] and HCMV antiviral -9.2.
For O=C(Nc1ccc(Cl)cc1)Nc1nnc(CSCc2ccc(Cl)cc2)s1 the results were HCV inh 5.01µM*, HCMV antiviral -67.4*, Pf growth 48h 4.15µM* and Pf growth 96h 8.28µM*.
Screening CCCOc1ccccc1NC(=O)Nc1ccccc1Cl returned HCV inh inconclusive, Lassa entry inh 14.3%[46.1 µM], HCMV antiviral inconclusive, Marburg entry inh inconclusive, Pf growth 48h 12.6%[5.75 µM] and Pf growth 96h 8.28µM*.
O=C(Cc1ccc(Cl)cc1)Oc1cccc2cccnc12 was read as HCV inh inconclusive, Lassa entry inh 2.1%, Marburg entry inh 10.7%, Pf growth 48h 0.0% and Pf growth 96h 2.62µM*.
Screening O=C(N/N=C1\CC(c2ccccc2)Oc2ccccc21)c1ccc(O)cc1 (stereo not drawn) returned HCV inh 4.9%, Lassa entry inh inconclusive, HCMV antiviral inconclusive, Marburg entry inh -1.2%[46.1 µM], Pf growth 48h inconclusive and Pf growth 96h inconclusive.
Screening COC(=O)C1=C(c2ccc(F)cc2OCc2ccccc2)C[C@@H]2CC[C@H]1N2C(=O)NCc1cccc(F)c1 returned HCV inh inconclusive, HCMV antiviral -23.2, Marburg entry inh 1.2%, Pf growth 48h 2.33µM* and Pf growth 96h inconclusive.
`COc1cc(OC)cc(C(=O)Nc2cccc(NC(=O)c3ccccc3)c2)c1` gave HCV inh 10µM*, Lassa entry inh inconclusive, HCMV antiviral -4.9, Marburg entry inh inconclusive and Pf growth 96h inconclusive.
Screening CC1(C(=O)NS(C)(=O)=O)CCN1C(=O)Cc1ccc(-c2ccccc2)cc1 (stereo not drawn) returned HCMV antiviral 3.1.
`COC(=O)c1ccc2c(=O)n(CCCN3CCCC3=O)c(=S)[nH]c2c1` gave HCV inh inconclusive, Lassa entry inh -14.8%, HCMV antiviral -20.4, Marburg entry inh 8.7%, Pf growth 48h 11.7µM* and Pf growth 96h -18.7%.
Screening Cc1cccn2cc(COc3cccc([N+](=O)[O-])c3)nc12 returned HCV inh -6.4%, Lassa entry inh 0.2%[46.1 µM], HCMV antiviral -32.6, Marburg entry inh 2.2%[46.1 µM], Pf growth 48h 38.1% and Pf growth 96h 23.7%.
For CC(=O)N1c2ccc(S(=O)(=O)NCCC(=O)Nc3ccc(C)cc3Br)cc2CC1C (stereo not drawn) the results were Lassa entry inh -1.5%[46.1 µM] and HCMV antiviral -7.9.
Screening CN=c1scc(-c2ccccc2F)n1/N=C/c1ccc[nH]1 returned HCV inh -25.8%, Lassa entry inh inconclusive, HCMV antiviral -99.4*, Marburg entry inh 1µM*, Pf growth 48h 40.9% and Pf growth 96h 28.2%.
`COc1ccc(S(=O)(=O)Nc2ccc(N3CCOCC3)cc2)cc1[N+](=O)[O-]` gave HCV inh 15.3%, Lassa entry inh -3.8%[46.1 µM], HCMV antiviral -11.0, Marburg entry inh inconclusive, Pf growth 48h -11.7% and Pf growth 96h -16.8%[5.75 µM].
`Cc1cc(N/N=C/c2ccc3c(c2)OCO3)nc2ccccc12` gave HCV inh inconclusive, HCMV antiviral 54.7, Pf growth 48h inconclusive and Pf growth 96h 4.65µM*.
For CC1CCN(C(=O)CSc2nnc3c(n2)[nH]c2ccc(F)cc23)CC1 the results were HCV inh 6.9%, Lassa entry inh -13.6%, HCMV antiviral -29.6, Marburg entry inh -12.4%[46.1 µM], Pf growth 48h 1.65µM* and Pf growth 96h inconclusive.
Screening COc1ccc2c(c1)c(C(C)=O)c(C)n2-c1ccccc1 returned HCV inh inconclusive, Lassa entry inh 4.4%, HCMV antiviral -1.1, Marburg entry inh 3.2% and Pf growth 96h inconclusive.
